Assay outcomes: PubChem BioAssay, National Center for Advancing Translational Sciences (NCATS)
ELG1 genotox = qHTS screen for small molecules that induce genotoxicity in human embryonic kidney (HEK293T) cells expressing luciferase-tagged ELG1. AID 504466, 2011. Potency, µM (series often up to 46 µM), inactives show top-dose activity change, positive = activation, actives largely listed as activators. HEK293T ELG1-luciferase reporter, luminescence, 16 h. hit rate 1.3% among 330,000; note: % of control where 0% means no effect; nearly all actives have a fitted effect of over 60% in size
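Screening used a luciferase reporter fused to human ELG1 in HEK293T cells. Luminescence was read on a CCD plate imager after 16 hr exposure and 30 min ONE-Glo incubation.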
FLuc modulator = qHTS profiling assay for firefly luciferase inhibitor/activator using purifed enzyme and Km concentrations of substrates (counterscreen for miR-21 project); purified FLuc, Km substrates, luminescence inhibition; Potency, µM (highest dose often 57.5 µM), inactives show at the highest dose activity change, negative = inhibition, most hits filed as inhibitors; hit rate 6.9% among 360,000;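 note: plate controls were vehicle for no effect and reference inhibitor for full effect; nearly all actives have a fitted effect of over 55% in size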
Target sequence (P08659 whole entry, looked up): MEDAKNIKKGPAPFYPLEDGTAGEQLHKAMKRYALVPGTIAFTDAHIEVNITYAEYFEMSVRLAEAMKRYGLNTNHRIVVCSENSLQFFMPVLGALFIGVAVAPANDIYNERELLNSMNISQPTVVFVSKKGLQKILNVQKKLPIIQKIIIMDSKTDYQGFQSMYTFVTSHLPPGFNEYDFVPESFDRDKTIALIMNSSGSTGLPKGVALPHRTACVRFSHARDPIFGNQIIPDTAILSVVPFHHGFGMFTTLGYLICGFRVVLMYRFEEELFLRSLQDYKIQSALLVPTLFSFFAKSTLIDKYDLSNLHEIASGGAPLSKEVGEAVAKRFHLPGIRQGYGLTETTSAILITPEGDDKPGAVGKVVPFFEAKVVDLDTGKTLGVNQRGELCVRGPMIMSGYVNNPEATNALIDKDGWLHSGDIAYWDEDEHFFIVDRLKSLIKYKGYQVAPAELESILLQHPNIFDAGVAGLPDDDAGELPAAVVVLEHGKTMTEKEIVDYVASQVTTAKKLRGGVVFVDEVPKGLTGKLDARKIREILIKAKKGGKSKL
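Purified P. pyralis luciferase (10nM final) with 10uM D-luciferin and 10uM ATP (Km levels) in 50mM Tris acetate pH 7.5, 10mM Mg acetate, 0.01% Tween-20, 0.05% BSA; qHTS 6-point titration, ~60 µM downward; luminescence read.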
SMN2 splice enh = qHTS Assay for Enhancers of SMN2 Splice Variant Expression; hit rate 2.8% among 210,000; Potency, µM (highest dose often 46.1 µM), for the others: at the highest dose activity change, positive = activation, most hits filed as activators; HEK293 SMN2-luciferase splicing reporter, luminescence, 30-36 h; AID 1458, 2008; note: % of control where 0% means no effect; nearly all actives have a fitted effect of over 55% in size
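HEK293 cells carry an SMN2 minigene-luciferase reporter in which exon 7 inclusion puts luciferase in frame. Cells were seeded at 2000 cells/well, attached for 10-12 hours, then exposed to compounds for 30-36 hours at 37C before ONE-Glo luminescence.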
Rab9 promoter act = qHTS Assay for Rab9 Promoter Activators | hit rate 2.8% among 320,000 | Potency, µM (top dose mostly 9.22 µM), inactives show at the top dose activation, negative = inhibition, most hits filed as activators | Huh7 Rab9 promoter-luciferase reporter, luminescence, 24 h; note: % of control where 0% means no effect; nearly all actives have a fitted effect of over 60% in size
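Promoter activation is measured as luciferase luminescence in Huh7 cells stably transfected with a Rab9 promoter–luciferase construct, following 24 h compound exposure at 37 °C and 10 min reagent incubation at ambient temperature.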
NPC1 promoter act = qHTS Assay for NPC1 Promoter Activators | hit rate 2.4% among 320,000 | Huh7 NPC1 promoter luciferase reporter, 24 h | Potency, µM (series often up to 9.22 µM), for inactives: top-dose activation, usual class: activators; note: % of control where 0% means no effect; nearly all actives have a fitted effect of over 60% in size
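NPC1 promoter–luciferase Huh7 cells; 24 h compound; luminescence.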
* = called active by the depositor; ? = inconclusive; . = no result shown; [ ] = another dose, or the depositor's remark. Hits are enriched below; roughly 7.5% of the tested compounds scored in any of these assays. Calls come from the whole dose curve; as a rule, active = well fitted curve in the direction sought with a large enough effect; inconclusive = small, poorly fitted or top-dose-only effect, or another doubt; inactive = no such curve, though single readings can be large; an effect the other way counts as inactive or inconclusive. Potency is the fitted concentration of half-maximal effect.

SMILES | ELG1 genotox | FLuc modulator | SMN2 splice enh | Rab9 promoter act | NPC1 promoter act
O=C(Cc1ccccc1)Nc1ccc2c(c1)OC1(CCCC1)O2 | ? | 4.8µM* | . | 2.5µM* | 2.5µM*
COc1cccc(C(=O)NCc2cn3ccsc3n2)c1 | 12% | -29% | 24% | -7% | 0%
CC(=O)N1c2ccc(Cl)cc2C2OCCC2C1c1ccco1 (stereo not drawn) | -1% | -1% | . | 1% | 1%
COc1ccc(-c2cccc(NS(=O)(=O)c3cccc([N+](=O)[O-])c3)c2)nn1 | -1% | -15% | . | -3% | 0%
Cc1ccc(-c2nc3ccccn3c2Nc2ccc3c(c2)OCO3)cc1 | . | ? | -6% | . | .
O=C(c1ccc(-c2ccccc2Cl)o1)N1CCN(S(=O)(=O)c2cccs2)CC1 | 0% | 11µM* | . | ? | ?
Brc1ccc(-c2csc(NNC3=NCCCCC3)n2)cc1 | -3% | 19µM* | . | -6% | 6%
Cc1ccc(C)c(C(=O)COC(=O)CCCC(=O)Nc2cc(C(F)(F)F)ccc2Cl)c1 | -1% | 4.8µM* | -10% | 0% | -2%
Cc1ccc(NC(=O)COc2ccc(Br)cc2CO)cc1 | 18% | 13µM* | -25% | 21% | 21%
COc1cc(OC)cc(C(=O)NCCc2csc(-c3ccc(C(F)(F)F)cc3)n2)c1 | . | -12% | . | . | .
O=C(Nc1ccc(N2CCCC2)cc1)c1cccc(Cl)c1 | 1.2µM* | 0.67µM* | . | 0.25µM* | 0.32µM*
CN(C)c1ccc(C(=O)Nc2cccc(S(=O)(=O)N3CCCC3)c2)cc1 | 1% | 1.7µM* | . | ? | 23%
COc1ccccc1C(=O)Nc1cccc(C(=O)c2ccccc2)c1 | 2% | 17µM* | . | 1% | -2%
CCOc1ccccc1Nc1cc2n(c(=O)n1)CCc1cc(OC)c(OC)cc1-2 | 14% | -1% | . | -4%[1.84 µM] | -4%
O=C(N/N=C/c1ccccc1[N+](=O)[O-])c1ccc2nc[nH]c2c1 | ? | 13µM* | . | 2.8µM* | ?
CCn1cc(CNC(=O)C2CCC(=O)N(Cc3ccc(Cl)cc3)C2)cn1 (stereo not drawn) | 1% | -1% | . | -3% | -3%
Cc1ccc(CN(C(=O)COc2ccc(C(C)C)cc2)C2CCS(=O)(=O)C2)o1 (stereo not drawn) | . | -7% | -31% | . | .
Cc1ccc(C(=O)O)c(C(=O)Nc2nc(C)cs2)c1 | 1% | -1% | -8% | -1% | 0%
Cc1cccc(NC(=O)c2ccccc2-c2ccccc2)c1 | -2% | 1% | -4% | -8% | -7%
CCCCC(CC)CNCC(CC)CCCC (stereo not drawn) | . | . | -5% | . | .
Cc1ccc(C(=O)Nc2ccc3oc(-c4cccnc4)nc3c2)c(Cl)c1 | . | ? | -5% | . | .
COc1cc(/C=N\NC(=O)c2cccnc2)ccc1OC(=O)c1ccccc1Cl | 14% | 11µM* | . | 3% | -1%
CCOc1ccc2nc(N3CCN(C(=O)CS(=O)(=O)c4ccc(F)cc4)CC3)sc2c1 | . | 3µM* | . | . | .
Cc1ccc(-c2cc(NC(=O)CSc3n[nH]c(N)n3)n(-c3ccccc3)n2)cc1 | -3% | 19µM* | 6% | 7% | 3%
CCC(CO)Nc1ncnc2c1cnn2-c1ccc(OC)cc1 (stereo not drawn) | 2.6µM* | 6.7µM* | 10µM* | 1µM* | 1µM*
O=C(COC(=O)c1ccc2c(c1)OCCO2)NC1CCCCC1 | -3% | -15% | . | 0% | -1%
O=C(CCSc1ccc(Cl)cc1)N1CCCCCC1 | 14% | 19µM* | 7% | 3.5µM* | ?
O=C(CCS(=O)(=O)c1cc(Br)cc2c1N(C(=O)C1CC1)CC2)N1CCN(c2cccc(C(F)(F)F)c2)CC1 | . | -12% | 6% | . | .
C=CCn1c(SCC(=O)NCCOC)nnc1-c1cc2c(s1)CCC(CC)C2 (stereo not drawn) | -1% | 9.5µM* | 11% | -7% | -4%
COCCC(=O)Nc1c(-c2ccccc2)c2cc(Br)ccc2[nH]c1=O | -3% | 2% | . | 7% | -1%
